AC50 data for six compounds are collected here from article PMC6792352, “Limited Chemical Structural Diversity Found to Modulate Thyroid Hormone Receptor in the Tox21 Chemical Library” (Environmental Health Perspectives, 2019).

Structures are written as SMILES. Some results are limits rather than exact numbers.

For the test, the system named is thyroid hormone receptor (endogenous TRα and TRβ). Further details: species or system GH3-TRE-Luc (rat pituitary); GH3-TRE-Luc luciferase reporter, antagonist mode against 1 nM T3, loss of signal, qHTS. The conditions noted are these: read-out: Average AC50 (uM) GH3-TRE-Antag, antagonist mode, 1 nM T3, no GH3 cytotoxicity hit.
For the compound `CC(C)(O)C(=O)Nc1ccc([N+](=O)[O-])c(C(F)(F)F)c1` [Hydroxyflutamide], the AC50 was greater than 70 µM. For `Oc1cc(Cl)cc(Cl)c1` [3,5-Dichlorophenol] the value was 54 µM.

For `CC[C@H]1OC(=O)[C@H](C)C(=O)[C@H](C)[C@@H](O[C@@H]2O[C@H](C)C[C@H](N(C)C)[C@H]2O)[C@](C)(OC)C[C@@H](C)C(=O)[C@H](C)[C@H]2N(CCCCn3cnc(-c4cccnc4)c3)C(=O)O[C@]12C` [Telithromycin], the AC50 is 22.2 µM.

For `Cc1cc(OI)c(C(C)C)cc1-c1cc(C(C)C)c(OI)cc1C` [Thymol iodide], the AC50 amounted to 37.3 µM.

As to `COc1ccc(-n2nc(C(F)F)cc2-c2ccc([S+](C)[O-])cc2)cc1` (stereo not drawn) [Difpas-pyrazole], the AC50 was determined as 70.2 µM.

For the compound `c1ccc2c(c1)CCc1ccccc1N2` [10,11-Dihydro-5H-dibenz[b,f]azepine], the AC50 was 40.6 µM.

For orientation: AC50 means the concentration at which the activity in the assay is half-maximal.
